In ChEMBL document CHEMBL3988442, “University of Dundee, Small-Polar-MMV Screening Library” (2021):
For some assays here: Measured potencies and affinities stand elsewhere.

Assays:
Set-up in all cases: scale not given: direction of the effect not stated beside the values
[1] = target: Protein translocase subunit SecA (Escherichia coli (strain K12)) (UniProt P10408); assay: Assay to Identify E. coli SecA ATPase Inhibitors; format: functional; details: 30 µM
[2] = target: T1, Ubiquitin-activating enzyme e1, putative (Leishmania donovani (strain BPK282A1)) (UniProt E9BSI1); assay: Leishmania donovani Ubiquitin Activating Enzyme (LdE1); format: functional; details: 30 µM
T1 sequence (whole entry): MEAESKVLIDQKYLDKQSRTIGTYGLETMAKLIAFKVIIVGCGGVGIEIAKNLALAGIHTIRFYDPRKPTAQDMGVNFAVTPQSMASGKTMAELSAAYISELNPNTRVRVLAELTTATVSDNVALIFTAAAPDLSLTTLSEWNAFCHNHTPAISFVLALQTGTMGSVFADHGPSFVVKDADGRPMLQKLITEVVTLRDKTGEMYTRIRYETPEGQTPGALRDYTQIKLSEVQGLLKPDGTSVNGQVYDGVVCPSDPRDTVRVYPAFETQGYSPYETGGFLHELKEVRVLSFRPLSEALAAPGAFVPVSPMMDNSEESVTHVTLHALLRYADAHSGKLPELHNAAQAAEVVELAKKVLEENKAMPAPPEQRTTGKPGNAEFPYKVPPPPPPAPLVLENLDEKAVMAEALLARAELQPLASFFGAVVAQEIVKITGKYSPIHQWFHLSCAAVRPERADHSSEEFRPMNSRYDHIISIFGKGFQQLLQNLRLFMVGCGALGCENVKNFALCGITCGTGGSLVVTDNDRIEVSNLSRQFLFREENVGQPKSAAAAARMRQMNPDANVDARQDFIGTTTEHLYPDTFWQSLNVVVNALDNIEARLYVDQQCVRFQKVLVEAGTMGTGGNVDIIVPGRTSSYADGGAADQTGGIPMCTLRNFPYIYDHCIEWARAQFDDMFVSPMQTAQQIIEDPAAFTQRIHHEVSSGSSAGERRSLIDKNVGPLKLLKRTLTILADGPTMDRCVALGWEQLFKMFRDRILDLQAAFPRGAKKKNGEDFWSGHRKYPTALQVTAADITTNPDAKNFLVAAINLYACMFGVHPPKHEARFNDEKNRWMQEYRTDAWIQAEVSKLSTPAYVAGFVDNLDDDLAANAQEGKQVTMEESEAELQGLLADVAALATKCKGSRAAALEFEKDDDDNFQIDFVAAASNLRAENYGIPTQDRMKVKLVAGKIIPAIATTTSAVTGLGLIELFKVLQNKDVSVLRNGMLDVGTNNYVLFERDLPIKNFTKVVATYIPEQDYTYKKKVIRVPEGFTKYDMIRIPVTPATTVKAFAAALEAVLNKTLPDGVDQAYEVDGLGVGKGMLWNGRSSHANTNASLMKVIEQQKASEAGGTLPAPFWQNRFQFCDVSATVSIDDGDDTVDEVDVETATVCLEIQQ

[3] = target: Sialic acid-binding Ig-like lectin 9 (Homo sapiens) (UniProt Q9Y336); assay: Hs-Siglec9 ALPHAscreen SOP 20170721; details: 10 µM
Trypanosoma cruzi = assay: Trypanosoma cruzi phosphomannomutase and mannose-1-phosphate guanylyltransferase assay; format: functional; details: 10 µM
[4] = target: T2, Arginase-2, mitochondrial (Homo sapiens) (UniProt P78540); assay: in vitro enzyme assay to detect the production of urea directly proportional to the activity of Arginase II; format: functional; details: 33.3 µM; also: in the data most compounds retested in dose-response had high values
T2 sequence (whole entry): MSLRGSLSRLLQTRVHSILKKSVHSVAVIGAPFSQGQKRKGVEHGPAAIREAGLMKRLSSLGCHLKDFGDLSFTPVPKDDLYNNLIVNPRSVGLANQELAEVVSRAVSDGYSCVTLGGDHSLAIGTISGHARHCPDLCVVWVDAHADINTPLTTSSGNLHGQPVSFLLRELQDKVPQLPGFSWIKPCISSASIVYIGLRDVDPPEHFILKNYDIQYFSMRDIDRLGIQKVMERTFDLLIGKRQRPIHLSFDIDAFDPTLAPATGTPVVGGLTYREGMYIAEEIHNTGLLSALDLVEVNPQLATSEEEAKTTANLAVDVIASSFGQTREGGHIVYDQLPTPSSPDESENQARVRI

[5] = target: T3, Proteasome subunit beta (Trypanosoma cruzi) (UniProt O96673); assay: Trypanosoma cruzi proteasome chymotrypsin-like activity (TcProtChymo) assay.; also: in the data most compounds retested in dose-response had high values; format: functional; details: 9.37 µM
T3 sequence (whole entry): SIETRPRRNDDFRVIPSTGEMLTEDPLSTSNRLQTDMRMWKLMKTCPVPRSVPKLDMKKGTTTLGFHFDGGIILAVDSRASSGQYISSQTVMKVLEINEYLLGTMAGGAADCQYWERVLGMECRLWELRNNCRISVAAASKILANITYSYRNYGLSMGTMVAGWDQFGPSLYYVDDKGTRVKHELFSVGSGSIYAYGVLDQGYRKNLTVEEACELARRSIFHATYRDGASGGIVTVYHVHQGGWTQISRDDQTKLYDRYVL

Homo sapiens = organism: Homo sapiens; assay: To identify inhibition of the IFN signalling (Jak-Stat) pathway via expression of an eGFP reporter gene under the control of an IFN-stimulated response element (ISRE) containing MxA promoter.; format: functional; details: 30 µM
[6] = target: T4, Tyrosyl-tRNA synthetase, putative (Trypanosoma cruzi (strain CL Brener)) (UniProt Q4DSP6); assay: Trypanosoma cruzi tyrosyl tRNA synthetase (TcYRS) _High Tyrosine SOP; format: functional; details: 30 µM; also: in the data most compounds retested in dose-response had high values
T4 sequence (whole entry): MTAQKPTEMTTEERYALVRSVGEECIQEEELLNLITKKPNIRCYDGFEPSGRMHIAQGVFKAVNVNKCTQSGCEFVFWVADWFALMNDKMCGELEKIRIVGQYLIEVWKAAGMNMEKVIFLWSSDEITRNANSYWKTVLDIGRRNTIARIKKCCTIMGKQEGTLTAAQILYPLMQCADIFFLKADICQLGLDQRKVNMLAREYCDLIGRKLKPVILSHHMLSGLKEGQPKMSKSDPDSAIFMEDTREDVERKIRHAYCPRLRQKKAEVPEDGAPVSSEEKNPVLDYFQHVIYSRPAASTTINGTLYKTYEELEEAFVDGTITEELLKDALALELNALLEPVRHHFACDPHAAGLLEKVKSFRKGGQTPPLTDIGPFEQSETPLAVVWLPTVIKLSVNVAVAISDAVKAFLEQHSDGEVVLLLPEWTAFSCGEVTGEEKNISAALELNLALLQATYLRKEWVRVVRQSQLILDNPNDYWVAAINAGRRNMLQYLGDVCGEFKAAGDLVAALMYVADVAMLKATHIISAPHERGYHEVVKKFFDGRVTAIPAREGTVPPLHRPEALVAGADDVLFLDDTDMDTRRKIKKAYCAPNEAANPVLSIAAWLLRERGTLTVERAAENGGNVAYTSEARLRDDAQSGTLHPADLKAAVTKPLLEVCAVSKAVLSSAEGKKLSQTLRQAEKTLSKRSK

[7] = target: T4, Tyrosyl-tRNA synthetase, putative (Trypanosoma cruzi (strain CL Brener)); assay: Trypanosoma cruzi tyrosyl tRNA synthetase (TcYRS) SOP; format: functional; details: 30 µM
[8] = target: Chromo domain-containing protein 1 (Saccharomyces cerevisiae (strain ATCC 204508 / S288c) (Baker's yeast)) (UniProt P32657); assay: ScCHD-1 Enzyme Inhibition Assay; format: functional; details: 30 µM; also: in the data most compounds retested in dose-response had high values
Sequence of Chromo domain-containing protein 1 (Saccharomyces cerevisiae (strain ATCC 204508 / S288c) (Baker's yeast)) (P32657 whole entry, the tested form may be a part): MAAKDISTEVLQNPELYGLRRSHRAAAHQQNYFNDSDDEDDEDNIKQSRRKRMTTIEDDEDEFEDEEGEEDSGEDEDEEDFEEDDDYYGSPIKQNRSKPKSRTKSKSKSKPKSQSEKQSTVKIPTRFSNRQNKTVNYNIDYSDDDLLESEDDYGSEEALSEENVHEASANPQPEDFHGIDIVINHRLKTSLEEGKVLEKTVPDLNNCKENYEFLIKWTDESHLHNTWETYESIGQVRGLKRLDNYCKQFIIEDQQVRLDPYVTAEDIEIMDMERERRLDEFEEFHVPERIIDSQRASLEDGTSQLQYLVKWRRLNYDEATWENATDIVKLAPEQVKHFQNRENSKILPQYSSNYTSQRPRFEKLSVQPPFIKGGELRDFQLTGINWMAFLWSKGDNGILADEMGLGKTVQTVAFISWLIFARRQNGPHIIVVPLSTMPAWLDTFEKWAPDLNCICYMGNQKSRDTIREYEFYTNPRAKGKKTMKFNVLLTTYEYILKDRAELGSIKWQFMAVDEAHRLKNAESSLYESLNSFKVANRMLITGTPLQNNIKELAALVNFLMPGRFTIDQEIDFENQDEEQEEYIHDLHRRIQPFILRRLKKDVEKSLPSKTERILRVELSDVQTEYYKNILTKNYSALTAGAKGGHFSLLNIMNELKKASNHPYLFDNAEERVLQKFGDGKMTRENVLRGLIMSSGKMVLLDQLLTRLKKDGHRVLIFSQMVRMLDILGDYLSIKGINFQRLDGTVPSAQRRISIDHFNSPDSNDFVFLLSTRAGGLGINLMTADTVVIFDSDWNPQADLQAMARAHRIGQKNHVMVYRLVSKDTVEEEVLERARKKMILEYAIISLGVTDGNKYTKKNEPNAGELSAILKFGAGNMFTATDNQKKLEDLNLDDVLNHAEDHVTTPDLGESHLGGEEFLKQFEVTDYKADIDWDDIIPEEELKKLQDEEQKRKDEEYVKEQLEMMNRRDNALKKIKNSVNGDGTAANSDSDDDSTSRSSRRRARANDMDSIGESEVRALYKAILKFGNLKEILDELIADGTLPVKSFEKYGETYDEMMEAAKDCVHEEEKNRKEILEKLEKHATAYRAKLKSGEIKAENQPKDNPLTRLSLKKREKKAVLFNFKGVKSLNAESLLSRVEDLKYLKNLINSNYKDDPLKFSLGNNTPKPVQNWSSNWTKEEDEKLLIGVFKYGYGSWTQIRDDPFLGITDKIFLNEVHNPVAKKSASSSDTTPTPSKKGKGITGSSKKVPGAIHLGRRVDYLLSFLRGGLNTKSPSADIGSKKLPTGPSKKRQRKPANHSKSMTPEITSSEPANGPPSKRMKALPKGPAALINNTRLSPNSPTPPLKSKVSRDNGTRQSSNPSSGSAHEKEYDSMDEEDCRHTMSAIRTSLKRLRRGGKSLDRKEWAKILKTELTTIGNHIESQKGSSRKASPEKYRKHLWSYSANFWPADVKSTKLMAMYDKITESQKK

Sequence of Sialic acid-binding Ig-like lectin 9 (Homo sapiens) (Q9Y336 whole entry): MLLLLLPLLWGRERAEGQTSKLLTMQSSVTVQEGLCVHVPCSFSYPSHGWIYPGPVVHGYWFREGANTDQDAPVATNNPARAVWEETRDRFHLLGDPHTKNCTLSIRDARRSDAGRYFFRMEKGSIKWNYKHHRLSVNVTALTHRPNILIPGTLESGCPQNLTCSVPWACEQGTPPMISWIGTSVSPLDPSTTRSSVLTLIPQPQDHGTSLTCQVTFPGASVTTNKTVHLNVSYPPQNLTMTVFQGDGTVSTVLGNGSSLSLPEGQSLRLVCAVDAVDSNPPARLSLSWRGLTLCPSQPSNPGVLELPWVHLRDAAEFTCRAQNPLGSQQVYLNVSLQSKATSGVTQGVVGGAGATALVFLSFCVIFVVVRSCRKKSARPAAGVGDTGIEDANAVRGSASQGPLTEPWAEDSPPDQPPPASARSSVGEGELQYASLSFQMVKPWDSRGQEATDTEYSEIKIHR
Sequence of Protein translocase subunit SecA (Escherichia coli (strain K12)) (P10408 whole entry): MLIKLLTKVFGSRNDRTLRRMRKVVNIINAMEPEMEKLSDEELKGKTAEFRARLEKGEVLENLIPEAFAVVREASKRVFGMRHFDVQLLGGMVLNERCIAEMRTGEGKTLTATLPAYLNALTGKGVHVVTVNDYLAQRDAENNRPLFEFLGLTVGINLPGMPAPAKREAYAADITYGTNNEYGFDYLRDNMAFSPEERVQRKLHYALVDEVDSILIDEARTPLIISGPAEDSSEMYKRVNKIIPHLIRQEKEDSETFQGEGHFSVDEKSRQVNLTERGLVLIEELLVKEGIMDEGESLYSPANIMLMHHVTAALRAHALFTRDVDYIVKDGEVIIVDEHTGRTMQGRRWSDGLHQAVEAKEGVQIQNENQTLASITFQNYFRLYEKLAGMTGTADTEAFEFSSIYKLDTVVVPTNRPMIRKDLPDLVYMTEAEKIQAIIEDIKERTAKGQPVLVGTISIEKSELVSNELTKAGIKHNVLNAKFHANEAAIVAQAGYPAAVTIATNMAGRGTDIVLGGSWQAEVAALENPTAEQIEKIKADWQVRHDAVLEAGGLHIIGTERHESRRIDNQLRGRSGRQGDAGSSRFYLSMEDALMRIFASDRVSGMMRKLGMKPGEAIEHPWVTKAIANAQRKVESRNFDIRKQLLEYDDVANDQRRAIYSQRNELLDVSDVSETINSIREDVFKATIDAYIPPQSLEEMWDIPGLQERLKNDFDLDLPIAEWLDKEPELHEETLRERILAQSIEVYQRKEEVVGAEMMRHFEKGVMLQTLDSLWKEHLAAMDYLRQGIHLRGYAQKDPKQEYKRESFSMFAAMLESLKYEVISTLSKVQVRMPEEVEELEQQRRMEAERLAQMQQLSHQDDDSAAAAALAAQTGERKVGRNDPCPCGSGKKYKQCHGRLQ

SMILES	Percent Effect [1]	Percent Effect [2]	Percent Effect [3]	Percent Effect (Trypanosoma cruzi)	Percent Effect [4]	Percent Effect [5]	Percent Effect (Homo sapiens)	Percent Effect [6]	Percent Effect [7]	Percent Effect [8]
Cc1ccc(C(=O)N2CCN(CCC(C)(C)C)CC2)c(=O)[nH]1	-4.94%	5.13%	4.25%	-0.845%	-0.82%	-1.79%	12%	3.35%	1.21%	1.43%
O=C(Nc1nccs1)NC1CCN(Cc2ccccc2)C1 (stereo not given)	0.43%	15.4%	-11.5%	7.04%	4.51%	9.13%	-11.6%	6.22%	22.9%	1.47%
Cc1nc(CN2CCCC(CCNS(C)(=O)=O)C2)c[nH]1 (stereo not given)	-6.15%	0%	1.08%	-0.873%	3.85%	1.71%	7.77%	3.72%	9.76%	-0.429%
c1cnc(N2CCC3(CC2)CN(CC2CC2)c2ccccc23)nc1	-2.71%	-9.09%	0.418%	2.81%	-2.28%	-0.0858%	15%	33.8%	20%	9.61%
Cc1ccc(NC2CCN(C(=O)c3cc(C(N)=O)cs3)CC2)nn1	-3.49%	2.67%	2.8%	1.41%	0.444%	7.55%	21.6%	1.58%	5.13%	-4.07%
CNC(=O)CN1CCCC12CCN(C(=O)c1ccsc1)CC2	-4.84%	27.3%	3.61%	3.94%	-1.83%	5.06%	1.81%	6.76%	-92.5%	-11.2%
O=C1CC2(CCCNC2)C(=O)N1Cc1ccc(F)cc1 (stereo not given)	-2.69%	11.7%	-3.81%	-5.82%	2.28%	6.95%	15.5%	0.966%	-2.5%	-0.664%
c1cnnc(N2CCCC(NCc3cn4ccccc4n3)C2)c1 (stereo not given)	4.38%	23.4%	-9.09%	-10.8%	-1.43%	26.5%	17%	8.82%	11.8%	-10.5%
Cc1nc(CN2CCCC(CCc3ccc(F)cc3F)C2)c[nH]1 (stereo not given)	-4.78%	-2.7%	37.1%	4.75%	1.05%	3.94%	-3.62%	2.66%	7.32%	-1.62%
Cc1nc(C2CCCN(C(=O)CO)C2)cc(N2CCOCC2)n1 (stereo not given)	-7.77%	0%	22.8%	9.02%	-2.45%	13.7%	6.91%	3.72%	14.6%	-5.28%
CC(C)c1nc(C2CCCN2CC(=O)Nc2ccc(Cl)cn2)no1 (stereo not given)	-10.5%	18.7%	16.2%	5.62%	-4.88%	8.23%	4.35%	5.79%	10.3%	-14.8%
Cc1cc(NCc2cccnc2)n2nc(C)cc2n1	-3.79%	2.7%	4.53%	-2.62%	1.75%	16.9%	17.8%	4.79%	14.6%	-3.52%
O=C(NCC1COCc2c(-c3cccnc3)nnn2C1)c1cccs1 (stereo not given)	-1.54%	9.09%	-6.14%	-8.28%	-12.2%	13%	4.75%	10%	10.3%	-4.23%
O=C1NCC2(CCCN(Cc3ccc(Cl)s3)C2)Oc2ccccc21 (stereo not given)	-1.75%	20%	4.75%	1.18%	-1.33%	10.3%	12.7%	4.23%	20%	-28.8%
c1ccc2cc(OCCN3CCn4c(nnc4C4CC4)C3)ccc2c1	-5.63%	-18.7%	-1.64%	1.61%	-5.32%	4.33%	-7.36%	1.58%	-10.3%	-10.9%
CC(C)C(NC(=O)Cn1ccc(=O)n(C)c1=O)c1ccc(F)cc1 (stereo not given)	1.48%	18.2%	-2.41%	-7.09%	5.53%	7.19%	22.3%	6.86%	18.8%	-8.33%
CC(C)n1[nH]c(=O)c2c1NC(=O)CC2c1cccc(OC(F)F)c1 (stereo not given)	-3.01%	2.7%	-4.26%	-8.63%	-1.75%	16.1%	27.6%	1.6%	2.44%	-5.54%
Cn1ccnc1CN1CCN(Cc2noc(-c3ccccc3)n2)CC1	-3.61%	10.7%	-0.35%	-6.02%	3.99%	7.55%	13.5%	3.68%	7.69%	-9.67%
CC(NC(=O)N(C)CCCOc1ccc(F)cc1)c1nncn1C (stereo not given)	-2.67%	8%	-3.38%	0.803%	5.76%	17.4%	8.6%	4.74%	10.3%	-10.2%
CCc1nc(C2CCCN2C(=O)C2=COCC2)no1 (stereo not given)	-6.76%	0%	1.81%	-4.02%	-0.444%	-2.46%	12.2%	4.74%	-2.56%	-3.47%
